Screening data (PubChem BioAssay)
An excerpt weighted towards active compounds, which were near 28% of everything screened.
CYP2C9 inhib – blockers of cytochrome P450 2C9 activity – biochemical, luminescence, ADME assay, primary screen; P11712; CYP2C9 Supersomes, luciferin-H conversion; inhibition, % at 5 µM; 20% of 96,000 active;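 active means blocking of liver enzyme CYP2C9 beyond about 50% at 5 µM, limit read from the data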
CYP2C19 act – human CYP2C19 activators, primary screen, biochemical, luminescence | 96,000 tested, under 10 active | Cytochrome P450 2C19 (Homo sapiens), P33261 | recombinant CYP2C19, luciferin-H EGE luminescence; active compounds read high; 0 = fully inhibited enzyme, 1 = untreated enzyme | activation factor at 5 µM;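 active means activation factor of at least 2 at 5 µM in the primary screen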
CYP2C9 act – human CYP2C9 activators, primary screen, biochemical, luminescence | recombinant CYP2C9, luciferin-H conversion; active compounds read high; factor 1 = untreated enzyme, 0 = blocked | activation factor at 5 µM | 1.4% of 96,000 active | AID 1024, 2008;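 active means activation factor of 2 or more for CYP2C9 at a 5 µM dose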
D1 mod – D1 CRE-luciferase signal change, two-sided – cell-based, HEK293 D1, dopamine EC30, D1 allosteric modulator project, primary screen; D(1A) dopamine receptor (Homo sapiens), P21728; dopamine EC30 potentiation; actives deviate in either direction; B-score at 10 µM; 5.9% of 58,000 active; AID 641, 2007;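 active means luminescence count or its row- and column-corrected plate score outside the 99.7% band of the plate's sample wells, on either side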
hDAT+cocaine – changed hDAT dopamine uptake under cocaine IC80, either direction, primary screen, cocaine antagonist project, cell-based, LLC-PK1 hDAT, [14C]-dopamine uptake, MLSMR; 1.3% of 110,000 active; LLC-PK1 hDAT cells, [14C]-dopamine uptake with cocaine IC80; actives deviate in either direction; B-score at 10 µM; Sodium-dependent dopamine transporter (Homo sapiens), Q01959;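 active means Z score or B-score, a plate-position-corrected score, falls beyond the plate's 99.7% confidence bounds, in either direction; inactive means both scores lie inside the 99.7% bounds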
Target sequence (Q01959 whole entry, looked up): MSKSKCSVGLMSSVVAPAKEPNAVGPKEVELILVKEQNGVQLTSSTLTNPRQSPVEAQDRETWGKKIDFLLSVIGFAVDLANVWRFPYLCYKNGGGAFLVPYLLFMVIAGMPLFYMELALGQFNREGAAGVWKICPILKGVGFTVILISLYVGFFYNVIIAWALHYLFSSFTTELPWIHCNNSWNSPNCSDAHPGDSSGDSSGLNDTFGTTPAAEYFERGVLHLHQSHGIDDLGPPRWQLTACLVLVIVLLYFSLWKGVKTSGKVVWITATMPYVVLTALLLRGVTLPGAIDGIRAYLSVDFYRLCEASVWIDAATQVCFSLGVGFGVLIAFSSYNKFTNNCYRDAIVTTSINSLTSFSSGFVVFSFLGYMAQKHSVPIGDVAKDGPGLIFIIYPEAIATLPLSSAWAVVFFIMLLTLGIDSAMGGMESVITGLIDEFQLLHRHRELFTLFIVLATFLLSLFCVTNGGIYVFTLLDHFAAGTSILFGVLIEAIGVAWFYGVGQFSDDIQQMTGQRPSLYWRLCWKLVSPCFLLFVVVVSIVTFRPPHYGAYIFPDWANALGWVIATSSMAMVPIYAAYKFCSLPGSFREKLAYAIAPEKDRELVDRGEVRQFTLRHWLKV
CYP2C19 inhib – blockers of cytochrome P450 2C19 activity – biochemical, luminescence, ADME assay, primary screen; inhibition, % at 5 µM; 21% of 96,000 active; P33261; CYP2C19 Supersomes, luciferin-H EGE luminescence, 30 min;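 active means CYP2C19 inhibition above a set limit at 5 µM in the primary screen, cut at about 50% in these data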
A number is an active result.

Results for Clc1ccc(CNC2CCCC2)c(Cl)c1 ?
CYP2C9 inhib: inactive; CYP2C19 act: inactive; CYP2C9 act: inactive; hDAT+cocaine: inactive; CYP2C19 inhib: 77

What do the screens show for `COc1ccc(CSc2nc(C)cc(=O)[nH]2)cc1Br`?
CYP2C9 inhib: inactive; CYP2C19 act: inactive; CYP2C9 act: inactive; D1 mod: inactive; hDAT+cocaine: inactive; CYP2C19 inhib: 71

How did COc1ccc(-c2nc(-c3cccs3)c(-c3cccs3)[nH]2)cc1OC do in these assays?
CYP2C9 inhib: 81; CYP2C19 act: inactive; CYP2C9 act: inactive; hDAT+cocaine: inactive; CYP2C19 inhib: 83

What do the screens show for `C=CCNC(=S)NNC(=O)c1ccc(OC(C)C)cc1`?
CYP2C9 inhib: inactive; CYP2C19 act: inactive; CYP2C9 act: inactive; hDAT+cocaine: inactive; CYP2C19 inhib: inactive

How did O=S(=O)(c1ccc(Br)s1)N1CCc2ccccc2C1 do in these assays?
D1 mod: inactive; hDAT+cocaine: inactive

What do the screens show for `C=CCn1cc(C(=O)NCCOC)c(=O)c2cc(S(=O)(=O)N(CC)CC)ccc21`?
CYP2C9 inhib: 75; CYP2C19 act: inactive; CYP2C9 act: inactive; D1 mod: inactive; hDAT+cocaine: inactive; CYP2C19 inhib: inactive

What do the screens show for `COc1ccc(N2C(=O)N(Cc3cccc(F)c3)c3ccccc3S2(=O)=O)cc1`?
hDAT+cocaine: inactive

Results for COC(=O)Nc1nnc(Cc2ccc(OC)cc2)s1 ?
CYP2C9 inhib: inactive; CYP2C19 act: inactive; CYP2C9 act: inactive; D1 mod: inactive; hDAT+cocaine: inactive; CYP2C19 inhib: inactive

What do the screens show for `CCC(CO)n1cnnc1-c1ccncc1` (stereo not drawn)?
CYP2C9 inhib: inactive; CYP2C19 act: inactive; CYP2C9 act: inactive; D1 mod: inactive; hDAT+cocaine: inactive; CYP2C19 inhib: inactive

Results for CCCc1nnc(NC(=O)CCC(=O)Nc2ccc(F)cc2)s1 ?
CYP2C9 inhib: inactive; CYP2C19 act: inactive; CYP2C9 act: inactive; hDAT+cocaine: inactive; CYP2C19 inhib: inactive

Results for O=C(Nc1ccccc1)c1ccc2nc(-c3ccco3)c(-c3ccco3)nc2c1 ?
CYP2C9 inhib: 66.9; CYP2C19 act: inactive; CYP2C9 act: inactive; D1 mod: inactive; hDAT+cocaine: inactive; CYP2C19 inhib: 61.0

Results for COc1ccc(NC(=O)C2C3C=CC(C3)C2C(=O)NCc2ccco2)cc1 (stereo not drawn) ?
CYP2C9 inhib: inactive; CYP2C19 act: inactive; CYP2C9 act: inactive; D1 mod: inactive; hDAT+cocaine: inactive; CYP2C19 inhib: 67

How did CC1=C(C(=O)OC(C)C)C(c2cccnc2)C2=C(CC(C)(C)CC2=O)N1 (stereo not drawn) do in these assays?
hDAT+cocaine: inactive

What do the screens show for `Cc1ccc(C(=O)OCC(=O)Nc2sc3c(c2C#N)CCCC3)cc1NC(=O)c1ccco1`?
CYP2C9 inhib: 91; CYP2C19 act: inactive; CYP2C9 act: inactive; hDAT+cocaine: inactive; CYP2C19 inhib: inactive

Results for O=C(c1ccco1)N1CCN(C(=O)C(Cc2ccccc2)NS(=O)(=O)c2cccs2)CC1 (stereo not drawn) ?
CYP2C9 inhib: inactive; CYP2C19 act: inactive; CYP2C9 act: inactive; hDAT+cocaine: inactive; CYP2C19 inhib: inactive

How did O=C(C1CC1c1ccccc1)N1CCN(c2cccc(Cl)c2)CC1 (stereo not drawn) do in these assays?
CYP2C9 inhib: inactive; CYP2C19 act: inactive; CYP2C9 act: inactive; D1 mod: inactive; hDAT+cocaine: inactive; CYP2C19 inhib: 60

What do the screens show for `CC(C)Oc1ccc(/C(O)=C2/C(=O)C(=O)N(CCN(C)C)C2c2ccco2)cc1` (stereo not drawn)?
CYP2C9 inhib: inactive; CYP2C19 act: inactive; CYP2C9 act: inactive; hDAT+cocaine: inactive; CYP2C19 inhib: inactive

Results for Cc1cc(Br)ccc1NC(=O)CN1C(=O)CCC1=O ?
CYP2C9 inhib: inactive; CYP2C19 act: inactive; CYP2C9 act: inactive; hDAT+cocaine: inactive; CYP2C19 inhib: inactive

Results for COc1ccc(NCc2cc3cc(OC)ccc3[nH]c2=O)cc1 ?
CYP2C9 inhib: inactive; CYP2C19 act: inactive; CYP2C9 act: inactive; hDAT+cocaine: inactive; CYP2C19 inhib: 52.1

Results for Cc1ccc(-n2nnnc2-c2cnc(-c3cccnc3)nc2C(F)(F)F)cc1 ?
CYP2C9 inhib: 60; CYP2C19 act: inactive; CYP2C9 act: inactive; hDAT+cocaine: inactive; CYP2C19 inhib: inactive

What do the screens show for `Cn1nc(-c2ccc(Cl)cc2)c2cc(C(=O)NCC3CCCO3)sc21` (stereo not drawn)?
CYP2C9 inhib: 53; CYP2C19 act: inactive; CYP2C9 act: inactive; D1 mod: inactive; hDAT+cocaine: inactive; CYP2C19 inhib: inactive

How did CCOC(=O)N1CCN(S(=O)(=O)N(C)C)CC1 do in these assays?
CYP2C9 inhib: inactive; CYP2C19 act: inactive; CYP2C9 act: inactive; D1 mod: inactive; hDAT+cocaine: inactive; CYP2C19 inhib: inactive

What do the screens show for `C=CCn1c(C)cc(C(=O)COc2ncnc3sccc23)c1C`?
CYP2C9 inhib: inactive; CYP2C19 act: inactive; CYP2C9 act: inactive; D1 mod: -4.5; hDAT+cocaine: inactive; CYP2C19 inhib: inactive

Results for CSc1nc(-c2ccco2)nn1S(C)(=O)=O ?
CYP2C9 inhib: inactive; CYP2C19 act: inactive; CYP2C9 act: inactive; D1 mod: inactive; hDAT+cocaine: inactive; CYP2C19 inhib: inactive

How did Cc1cc(NC(=O)CCOc2ccccc2)no1 do in these assays?
CYP2C9 inhib: inactive; CYP2C19 act: inactive; CYP2C9 act: inactive; D1 mod: inactive; hDAT+cocaine: inactive; CYP2C19 inhib: inactive

What do the screens show for `COC(=O)c1ccccc1NC(=O)CN1C(=O)CSC1=O`?
CYP2C9 inhib: inactive; CYP2C19 act: inactive; CYP2C9 act: inactive; hDAT+cocaine: inactive; CYP2C19 inhib: inactive

What do the screens show for `CCCCN(C)S(=O)(=O)c1ccc(C(=O)Nc2nnc(CSC)o2)cc1`?
CYP2C9 inhib: 85; CYP2C19 act: inactive; CYP2C9 act: inactive; D1 mod: inactive; hDAT+cocaine: inactive; CYP2C19 inhib: inactive

How did Cc1ccc(CN(C(=O)c2cc3ccccc3oc2=O)C2CCS(=O)(=O)C2)cc1 (stereo not drawn) do in these assays?
CYP2C9 inhib: inactive; CYP2C19 act: inactive; CYP2C9 act: inactive; hDAT+cocaine: inactive; CYP2C19 inhib: inactive

Results for CCOCCCNC(=O)C(Cc1ccccc1)NC(=O)c1ccco1 (stereo not drawn) ?
CYP2C9 inhib: inactive; CYP2C19 act: inactive; CYP2C9 act: inactive; hDAT+cocaine: inactive; CYP2C19 inhib: inactive
